In publication PMC7862700, “An all-to-all approach to the identification of sequence-specific readers for epigenetic DNA modifications on cytosine”:

Assays:
Assay in all cases: DAPPL (digital affinity profiling via proximity ligation, sequencing); 10 mM Tris-HCl pH 7.5, 50 mM NaCl, 1 mM DTT, 4% glycerol, room temperature, 30 min; GST-TFs on glutathione beads, 16-mer random dsDNA library, 0.1% formaldehyde crosslink after washing; high values mean tight binding
FEV = target: T1, FEV (Homo sapiens, UniProt Q99581 1-238); details: protein: recombinant; tags: N-terminal GST; dsDNA, one strand shown
T1 sequence: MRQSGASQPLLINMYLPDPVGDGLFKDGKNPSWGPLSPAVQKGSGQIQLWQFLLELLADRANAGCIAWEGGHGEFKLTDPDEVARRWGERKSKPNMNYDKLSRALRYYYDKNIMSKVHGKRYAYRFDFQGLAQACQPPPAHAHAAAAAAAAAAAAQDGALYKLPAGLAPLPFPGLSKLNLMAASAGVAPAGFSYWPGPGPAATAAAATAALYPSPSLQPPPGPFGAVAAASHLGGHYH
In short: (§1)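 In yeast, human transcription factors were expressed with a GST fusion, then pulled down on glutathione beads and given DNA barcodes. Pooled with a tag-only sample, they were exposed to 200 nmole of a 16-mer random double-stranded DNA library (Tris/NaCl/DTT/glycerol buffer, room temperature, 30 min), washed, crosslinked with 0.1% formaldehyde, proximity-ligated using BsaI/T4 ligase for 1 h at 37 °C, PCR-amplified and read on an Illumina NextSeq500. Each hexamer's frequency of reads for a factor, divided by the matching frequency for the tag-only sample, gives the binding signal.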

ETV5 = ETV5 (Homo sapiens, UniProt P41161 1-510); details: protein: recombinant; tags: N-terminal GST; dsDNA, one strand shown
Chain of ETV5 (P41161 whole entry): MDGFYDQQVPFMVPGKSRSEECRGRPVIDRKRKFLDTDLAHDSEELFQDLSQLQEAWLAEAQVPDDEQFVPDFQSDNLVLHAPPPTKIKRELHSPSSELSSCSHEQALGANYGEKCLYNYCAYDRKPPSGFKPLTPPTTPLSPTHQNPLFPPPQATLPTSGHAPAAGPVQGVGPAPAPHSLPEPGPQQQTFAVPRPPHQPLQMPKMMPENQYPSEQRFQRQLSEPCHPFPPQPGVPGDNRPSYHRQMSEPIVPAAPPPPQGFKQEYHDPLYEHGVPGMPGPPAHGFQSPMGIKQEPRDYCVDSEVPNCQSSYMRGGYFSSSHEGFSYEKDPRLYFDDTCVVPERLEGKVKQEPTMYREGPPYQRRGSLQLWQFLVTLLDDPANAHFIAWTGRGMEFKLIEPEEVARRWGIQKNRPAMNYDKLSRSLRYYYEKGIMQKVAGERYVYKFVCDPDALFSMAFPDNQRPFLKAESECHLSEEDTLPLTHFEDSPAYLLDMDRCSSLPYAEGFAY
In short: as §1

HSF1 = HSF1 (Homo sapiens, UniProt Q00613 1-529); details: protein: recombinant; tags: N-terminal GST; chain copies: 3; dsDNA, one strand shown
Chain of HSF1 (Q00613 whole entry): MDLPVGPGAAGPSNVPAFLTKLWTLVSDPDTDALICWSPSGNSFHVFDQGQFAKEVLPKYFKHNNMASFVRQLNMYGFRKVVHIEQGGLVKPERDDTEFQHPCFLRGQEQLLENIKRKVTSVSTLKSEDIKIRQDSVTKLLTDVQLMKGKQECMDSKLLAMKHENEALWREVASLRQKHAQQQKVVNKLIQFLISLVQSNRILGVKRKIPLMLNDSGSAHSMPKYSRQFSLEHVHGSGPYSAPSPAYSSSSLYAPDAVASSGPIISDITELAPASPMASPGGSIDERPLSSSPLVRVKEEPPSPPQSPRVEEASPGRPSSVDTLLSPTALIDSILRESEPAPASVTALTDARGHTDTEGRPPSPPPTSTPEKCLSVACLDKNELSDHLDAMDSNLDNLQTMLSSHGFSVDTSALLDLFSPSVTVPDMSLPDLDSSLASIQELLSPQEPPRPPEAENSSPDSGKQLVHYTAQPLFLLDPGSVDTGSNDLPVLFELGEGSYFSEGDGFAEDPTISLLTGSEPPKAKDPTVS
In short: as §1

SPIC = target: T2, SPIC (Homo sapiens, UniProt Q8N5J4 1-248); details: protein: recombinant; tags: N-terminal GST; dsDNA, one strand shown
T2 sequence: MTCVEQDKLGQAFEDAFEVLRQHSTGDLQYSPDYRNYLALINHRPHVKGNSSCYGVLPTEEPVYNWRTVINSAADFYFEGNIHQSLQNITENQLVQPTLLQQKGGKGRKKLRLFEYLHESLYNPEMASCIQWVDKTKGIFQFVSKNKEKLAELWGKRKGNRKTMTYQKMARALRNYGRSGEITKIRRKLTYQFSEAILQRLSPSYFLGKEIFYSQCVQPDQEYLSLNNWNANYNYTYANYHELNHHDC
In short: as §1

ELF4 = ELF4 (Homo sapiens, UniProt Q99607 1-663); details: protein: recombinant; tags: N-terminal GST; dsDNA, one strand shown
Chain of ELF4 (Q99607 whole entry): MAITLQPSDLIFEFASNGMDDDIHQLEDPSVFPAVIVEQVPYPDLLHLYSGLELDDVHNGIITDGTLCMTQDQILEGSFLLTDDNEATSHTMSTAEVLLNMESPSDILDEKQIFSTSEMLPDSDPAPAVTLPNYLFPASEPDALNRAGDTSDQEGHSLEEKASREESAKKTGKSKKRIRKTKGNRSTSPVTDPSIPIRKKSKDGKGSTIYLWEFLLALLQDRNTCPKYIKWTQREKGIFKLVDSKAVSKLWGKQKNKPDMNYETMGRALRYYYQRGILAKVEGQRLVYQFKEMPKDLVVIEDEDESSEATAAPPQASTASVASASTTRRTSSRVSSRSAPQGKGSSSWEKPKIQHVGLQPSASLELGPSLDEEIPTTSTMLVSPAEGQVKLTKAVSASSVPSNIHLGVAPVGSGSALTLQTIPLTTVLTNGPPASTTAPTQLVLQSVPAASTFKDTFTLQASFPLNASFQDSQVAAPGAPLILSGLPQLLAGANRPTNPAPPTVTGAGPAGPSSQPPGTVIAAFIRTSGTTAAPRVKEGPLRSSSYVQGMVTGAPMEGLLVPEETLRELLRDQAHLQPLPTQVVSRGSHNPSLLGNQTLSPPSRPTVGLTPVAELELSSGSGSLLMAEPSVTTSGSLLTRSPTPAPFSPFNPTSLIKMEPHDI
In short: as §1

ELK4 = target: T3, ELK4 (Homo sapiens, UniProt P28324-2 1-405); details: protein: recombinant; tags: N-terminal GST; dsDNA, one strand shown
T3 sequence: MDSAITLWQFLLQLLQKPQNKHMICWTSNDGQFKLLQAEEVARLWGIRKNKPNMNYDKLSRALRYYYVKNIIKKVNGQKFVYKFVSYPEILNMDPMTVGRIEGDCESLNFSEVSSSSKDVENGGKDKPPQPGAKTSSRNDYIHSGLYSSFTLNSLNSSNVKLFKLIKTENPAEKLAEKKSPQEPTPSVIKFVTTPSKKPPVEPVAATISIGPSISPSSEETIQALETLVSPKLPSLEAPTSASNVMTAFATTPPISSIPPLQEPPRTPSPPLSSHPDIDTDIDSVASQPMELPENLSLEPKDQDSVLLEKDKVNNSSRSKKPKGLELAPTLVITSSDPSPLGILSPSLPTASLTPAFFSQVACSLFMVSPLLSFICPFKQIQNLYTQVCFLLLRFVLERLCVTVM
In short: as §1

ETV2 = target: T4, ETV2 (Homo sapiens, UniProt O00321 1-342); details: protein: recombinant; tags: N-terminal GST; dsDNA, one strand shown
T4 sequence: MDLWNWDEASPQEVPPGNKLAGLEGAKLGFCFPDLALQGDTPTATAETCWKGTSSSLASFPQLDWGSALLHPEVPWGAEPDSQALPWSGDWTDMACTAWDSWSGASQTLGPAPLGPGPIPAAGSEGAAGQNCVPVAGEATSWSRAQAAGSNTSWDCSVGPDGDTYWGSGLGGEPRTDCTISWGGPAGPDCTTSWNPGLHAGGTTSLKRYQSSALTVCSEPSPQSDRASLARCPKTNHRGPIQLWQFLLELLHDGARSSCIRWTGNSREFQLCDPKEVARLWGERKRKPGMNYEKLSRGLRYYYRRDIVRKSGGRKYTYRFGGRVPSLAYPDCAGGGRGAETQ
In short: as §1

ELF3 = target: T5, ELF3 (Homo sapiens, UniProt P78545 1-371); details: protein: recombinant; tags: N-terminal GST; dsDNA, one strand shown
T5 sequence: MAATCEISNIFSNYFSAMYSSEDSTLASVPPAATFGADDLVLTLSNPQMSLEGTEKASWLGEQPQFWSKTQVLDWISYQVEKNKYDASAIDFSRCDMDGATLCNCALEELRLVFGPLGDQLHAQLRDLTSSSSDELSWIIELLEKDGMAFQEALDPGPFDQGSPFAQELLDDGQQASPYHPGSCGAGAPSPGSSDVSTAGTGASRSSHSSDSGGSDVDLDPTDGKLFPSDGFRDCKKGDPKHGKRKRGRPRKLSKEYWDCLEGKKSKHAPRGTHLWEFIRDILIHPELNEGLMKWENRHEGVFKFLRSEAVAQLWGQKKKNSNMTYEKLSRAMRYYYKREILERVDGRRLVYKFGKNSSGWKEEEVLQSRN
In short: as §1

CRX = CRX (Homo sapiens, UniProt O43186 1-299); details: protein: recombinant; tags: N-terminal GST; dsDNA, one strand shown
Chain of CRX (O43186 whole entry): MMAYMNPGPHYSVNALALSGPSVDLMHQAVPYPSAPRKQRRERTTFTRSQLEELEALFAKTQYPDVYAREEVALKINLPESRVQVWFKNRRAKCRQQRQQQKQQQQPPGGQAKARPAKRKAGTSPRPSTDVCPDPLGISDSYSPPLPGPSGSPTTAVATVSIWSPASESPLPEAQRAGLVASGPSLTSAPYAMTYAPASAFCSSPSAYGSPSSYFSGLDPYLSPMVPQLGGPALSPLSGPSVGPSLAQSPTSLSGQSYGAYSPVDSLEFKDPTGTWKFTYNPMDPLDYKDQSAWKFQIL
In short: as §1

ETV1 = ETV1 (Homo sapiens, UniProt P50549 1-477); details: protein: recombinant; tags: N-terminal GST; dsDNA, one strand shown
Chain of ETV1 (P50549 whole entry): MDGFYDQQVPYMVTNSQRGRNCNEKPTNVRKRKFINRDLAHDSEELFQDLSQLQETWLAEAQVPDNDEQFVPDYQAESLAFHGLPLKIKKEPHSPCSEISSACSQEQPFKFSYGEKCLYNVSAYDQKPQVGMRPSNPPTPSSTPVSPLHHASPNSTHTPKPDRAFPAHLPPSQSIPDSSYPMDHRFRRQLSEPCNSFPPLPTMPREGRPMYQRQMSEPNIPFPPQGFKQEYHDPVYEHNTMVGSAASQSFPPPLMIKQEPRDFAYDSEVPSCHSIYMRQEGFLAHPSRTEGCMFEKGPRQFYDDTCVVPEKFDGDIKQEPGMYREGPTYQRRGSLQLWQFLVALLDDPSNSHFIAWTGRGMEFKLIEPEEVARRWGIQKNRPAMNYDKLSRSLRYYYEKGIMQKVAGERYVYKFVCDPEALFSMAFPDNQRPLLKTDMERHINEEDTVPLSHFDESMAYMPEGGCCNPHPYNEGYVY
In short: as §1

ERF = target: T6, ERF (Homo sapiens, UniProt P50548 1-548); details: protein: recombinant; tags: N-terminal GST; dsDNA, one strand shown
T6 sequence: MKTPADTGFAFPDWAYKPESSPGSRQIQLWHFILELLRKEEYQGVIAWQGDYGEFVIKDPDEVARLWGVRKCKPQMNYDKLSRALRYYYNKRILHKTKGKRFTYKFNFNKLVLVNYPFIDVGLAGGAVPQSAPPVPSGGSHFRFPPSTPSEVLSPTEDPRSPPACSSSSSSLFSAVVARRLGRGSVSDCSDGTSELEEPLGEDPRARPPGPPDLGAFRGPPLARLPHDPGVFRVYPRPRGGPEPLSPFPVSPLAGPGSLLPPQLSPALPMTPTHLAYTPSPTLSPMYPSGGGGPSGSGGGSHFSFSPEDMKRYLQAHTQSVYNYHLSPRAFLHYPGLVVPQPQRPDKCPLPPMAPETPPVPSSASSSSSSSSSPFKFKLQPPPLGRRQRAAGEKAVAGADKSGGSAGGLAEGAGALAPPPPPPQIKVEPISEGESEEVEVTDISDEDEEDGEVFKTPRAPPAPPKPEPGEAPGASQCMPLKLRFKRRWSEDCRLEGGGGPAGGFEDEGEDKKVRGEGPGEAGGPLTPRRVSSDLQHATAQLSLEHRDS
In short: as §1

ETV3L = target: T7, ETV3L (Homo sapiens, UniProt Q6ZN32 1-361); details: protein: recombinant; tags: N-terminal GST; dsDNA, one strand shown
T7 sequence: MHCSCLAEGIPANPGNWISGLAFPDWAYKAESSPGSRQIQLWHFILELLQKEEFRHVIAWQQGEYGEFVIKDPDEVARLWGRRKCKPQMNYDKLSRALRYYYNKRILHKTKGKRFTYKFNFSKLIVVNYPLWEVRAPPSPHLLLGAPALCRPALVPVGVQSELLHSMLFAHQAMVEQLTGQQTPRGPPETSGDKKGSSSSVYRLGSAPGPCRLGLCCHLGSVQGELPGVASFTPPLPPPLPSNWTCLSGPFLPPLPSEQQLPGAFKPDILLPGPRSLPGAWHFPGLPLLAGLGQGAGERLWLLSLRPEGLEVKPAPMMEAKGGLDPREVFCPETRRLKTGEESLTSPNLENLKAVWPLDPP
In short: as §1

ETS2 = target: T8, ETS2 (Homo sapiens, UniProt P15036 1-469); details: protein: recombinant; tags: N-terminal GST; dsDNA, one strand shown
T8 sequence: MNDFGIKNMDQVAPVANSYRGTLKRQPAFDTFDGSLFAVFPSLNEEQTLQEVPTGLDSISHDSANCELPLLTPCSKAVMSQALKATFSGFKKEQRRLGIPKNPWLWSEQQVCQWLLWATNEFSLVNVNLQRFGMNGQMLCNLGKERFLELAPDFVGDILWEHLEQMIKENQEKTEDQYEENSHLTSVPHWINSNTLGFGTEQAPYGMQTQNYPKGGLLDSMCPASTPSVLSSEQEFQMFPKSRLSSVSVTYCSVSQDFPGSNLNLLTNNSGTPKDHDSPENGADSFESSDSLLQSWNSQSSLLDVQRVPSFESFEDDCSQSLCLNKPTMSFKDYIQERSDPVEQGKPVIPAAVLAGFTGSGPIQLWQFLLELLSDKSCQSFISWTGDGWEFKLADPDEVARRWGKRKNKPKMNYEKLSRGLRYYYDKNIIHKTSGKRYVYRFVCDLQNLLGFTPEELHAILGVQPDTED
In short: as §1

SPDEF = target: T9, SPDEF (Homo sapiens, UniProt O95238 1-335); details: protein: recombinant; tags: N-terminal GST; dsDNA, one strand shown
T9 sequence: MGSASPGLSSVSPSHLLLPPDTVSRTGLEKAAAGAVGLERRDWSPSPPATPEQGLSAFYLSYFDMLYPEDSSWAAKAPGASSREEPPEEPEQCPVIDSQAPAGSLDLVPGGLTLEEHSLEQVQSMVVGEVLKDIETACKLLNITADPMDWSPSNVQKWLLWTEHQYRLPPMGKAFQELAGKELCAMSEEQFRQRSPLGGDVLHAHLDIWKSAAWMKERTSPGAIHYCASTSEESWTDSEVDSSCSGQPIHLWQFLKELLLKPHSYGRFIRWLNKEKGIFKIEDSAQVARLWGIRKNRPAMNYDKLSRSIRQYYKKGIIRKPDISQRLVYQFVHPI
In short: as §1

ETV7 = target: T10, ETV7 (Homo sapiens, UniProt Q9Y603 1-341); details: protein: recombinant; tags: N-terminal GST; dsDNA, one strand shown
T10 sequence: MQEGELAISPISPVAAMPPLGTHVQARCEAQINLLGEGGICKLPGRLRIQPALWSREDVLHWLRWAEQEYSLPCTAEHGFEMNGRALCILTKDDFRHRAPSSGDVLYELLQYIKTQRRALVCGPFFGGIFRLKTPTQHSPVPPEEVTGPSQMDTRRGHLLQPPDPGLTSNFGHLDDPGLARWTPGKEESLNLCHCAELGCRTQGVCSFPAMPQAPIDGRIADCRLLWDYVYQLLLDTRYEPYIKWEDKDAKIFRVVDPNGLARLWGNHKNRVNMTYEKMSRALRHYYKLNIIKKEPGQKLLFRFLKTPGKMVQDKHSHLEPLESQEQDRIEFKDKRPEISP
In short: as §1

ELF5 = target: T11, ELF5 (Homo sapiens, UniProt Q9UKW6-2 1-255); details: protein: recombinant; tags: N-terminal GST; dsDNA, one strand shown
T11 sequence: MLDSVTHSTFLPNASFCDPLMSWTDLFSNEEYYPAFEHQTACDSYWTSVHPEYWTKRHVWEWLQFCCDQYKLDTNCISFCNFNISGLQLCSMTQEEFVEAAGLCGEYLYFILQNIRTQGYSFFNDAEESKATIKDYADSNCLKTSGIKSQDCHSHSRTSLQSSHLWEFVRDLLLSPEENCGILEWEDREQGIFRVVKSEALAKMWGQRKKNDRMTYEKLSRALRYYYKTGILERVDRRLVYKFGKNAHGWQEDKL
In short: as §1

ETV3 = target: T12, ETV3 (Homo sapiens, UniProt P41162-2 1-143); details: protein: recombinant; tags: N-terminal GST; dsDNA, one strand shown
T12 sequence: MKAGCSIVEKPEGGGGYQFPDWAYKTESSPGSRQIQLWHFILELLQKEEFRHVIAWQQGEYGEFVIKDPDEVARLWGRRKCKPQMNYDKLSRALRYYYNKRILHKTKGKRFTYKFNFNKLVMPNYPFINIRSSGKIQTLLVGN
In short: as §1

ETV6 = ETV6 (Homo sapiens, UniProt P41212 1-452); details: protein: recombinant; tags: N-terminal GST; dsDNA, one strand shown
Chain of ETV6 (P41212 whole entry): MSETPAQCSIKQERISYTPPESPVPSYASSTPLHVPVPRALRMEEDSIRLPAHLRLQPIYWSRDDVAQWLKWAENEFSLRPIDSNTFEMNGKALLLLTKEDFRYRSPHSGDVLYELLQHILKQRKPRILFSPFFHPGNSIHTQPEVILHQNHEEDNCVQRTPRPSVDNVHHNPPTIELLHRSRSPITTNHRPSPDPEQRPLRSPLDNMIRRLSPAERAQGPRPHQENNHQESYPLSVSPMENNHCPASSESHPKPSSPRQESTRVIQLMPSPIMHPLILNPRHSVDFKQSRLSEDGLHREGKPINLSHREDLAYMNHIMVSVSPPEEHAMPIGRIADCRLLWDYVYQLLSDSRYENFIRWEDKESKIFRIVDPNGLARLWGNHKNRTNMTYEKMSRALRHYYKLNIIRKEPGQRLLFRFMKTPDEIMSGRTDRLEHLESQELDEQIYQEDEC
In short: as §1

What does the source list for TGTAAT?
binding signal (FEV): 1.12 fold enrichment (6-mer frequency, TF over GST control); binding signal (ETV5): 1.17 fold enrichment (6-mer frequency, TF over GST control); binding signal (HSF1): 1.39 fold enrichment (6-mer frequency, TF over GST control); binding signal (SPIC): 1.27 fold enrichment (6-mer frequency, TF over GST control); binding signal (ELF4): 1.23 fold enrichment (6-mer frequency, TF over GST control); binding signal (ELK4): 1.21 fold enrichment (6-mer frequency, TF over GST control); binding signal (ETV2): 1.26 fold enrichment (6-mer frequency, TF over GST control); binding signal (ELF3): 1.26 fold enrichment (6-mer frequency, TF over GST control); binding signal (CRX): 1.79 fold enrichment (6-mer frequency, TF over GST control); binding signal (ETV1): 1.17 fold enrichment (6-mer frequency, TF over GST control); binding signal (ERF): 1.14 fold enrichment (6-mer frequency, TF over GST control); binding signal (ETV3L): 1.18 fold enrichment (6-mer frequency, TF over GST control); binding signal (ETS2): 1.23 fold enrichment (6-mer frequency, TF over GST control); binding signal (SPDEF): 1.25 fold enrichment (6-mer frequency, TF over GST control); binding signal (ETV7): 1.26 fold enrichment (6-mer frequency, TF over GST control); binding signal (ELF5): 1.22 fold enrichment (6-mer frequency, TF over GST control); binding signal (ETV3): 1.05 fold enrichment (6-mer frequency, TF over GST control); binding signal (ETV6): 1.22 fold enrichment (6-mer frequency, TF over GST control)
